Among the test systems are T-47D breast; BT-549 breast; MDA-MB-435 melanoma; SW-620 colon; MCF7 breast; HCT-116 colon; HCC-2998 colon; KM12 colon.
Holding throughout (assay): NCI-60 one-dose screen, 48 h (100 = growth as untreated, 0 = no growth, -100 = all killed)
Holding throughout (details): 10 µM unless noted

The structures appear in SMILES notation. This is part of a sample that, as a whole, favours compounds with a hit. Of some 83,000 tested, about 20% had one in any assay.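 Negative percent growth values reflect cell death: -40 means 40% of the cells present at the start died, and -100 means all died.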 A number with no mark means an inactive call. Activity calls are given as the source filed them. The calls were made as follows: active = growth percent below 10; inactive = the rest.

For the compound `O=C(Nc1ccccc1O)c1ccc(CNC(=O)c2sccc2Nc2ccnc(C(F)(F)F)c2)cc1`, the growth is 40.1% in the experiment with T-47D breast; 59.5% with BT-549 breast; 39.3% in the experiment with MDA-MB-435 melanoma; 41.9% with SW-620 colon; 30.1% in the experiment with MCF7 breast; 26.3% with HCT-116 colon. Also, the growth with HCC-2998 colon was 65.4%; with KM12 colon it was 60.9%.

In the case of `CCCC/C=C/[C@@H]1C[C@H]1CCO`, the growth was 95.9% with T-47D breast; 96.8% in the experiment on BT-549 breast; 102% with MDA-MB-435 melanoma; 102% in the experiment with SW-620 colon; 87.5% in the experiment with MCF7 breast; 90.6% in the experiment on HCT-116 colon. In addition, the growth is 102% with HCC-2998 colon and 103% in the experiment on KM12 colon.

As for `O=c1scc(-c2ccc(C(F)(F)F)cc2)s1`, the growth in the experiment with T-47D breast was 95.6%; with BT-549 breast, 88.3%; in the experiment on MDA-MB-435 melanoma, 87.5%; in the experiment on SW-620 colon it was 96.8%; with MCF7 breast it was 64.9%; in the experiment on HCT-116 colon, 100%. Further, the growth in the experiment on HCC-2998 colon was 76.7%; with KM12 colon, 109%.

Turning to `Cc1ccc2c(c1)=C/C(=C\c1cc(-c3ccccc3)oc1O)C(=O)N=2`, the growth with T-47D breast is 97.7%; with BT-549 breast, 94.3%; with MDA-MB-435 melanoma it was 110%; in the experiment on SW-620 colon it was 107%; in the experiment on MCF7 breast, 89.2%; in the experiment with HCT-116 colon, 93.1%. For the same compound, the results for the growth with HCC-2998 colon and in the experiment on KM12 colon were 115% and 100%, respectively.

Turning to `O=C(c1nn(-c2ccccc2)c2c1CC(NCc1ccc(F)cc1)CC2)N1CCCCC1` (stereo not given), the growth in the experiment on T-47D breast is 93.6%; in the experiment on BT-549 breast it was 84.6%; in the experiment on MDA-MB-435 melanoma, 98.9%; in the experiment with SW-620 colon, 110%; in the experiment with MCF7 breast, 88.1%; with HCT-116 colon, 90.5%. The growth in the experiment with HCC-2998 colon was 104%; in the experiment on KM12 colon it was 102%.

Regarding `COc1ccc2cc1Oc1ccc(cc1)C[C@H]1c3c(cc4c(c3Oc3cc5c(cc3OC)CCN(C)[C@@H]5C2)OCO4)CCN1C`, the growth with T-47D breast was 115%; with BT-549 breast, 52%; in the experiment on MDA-MB-435 melanoma, 19%; in the experiment with SW-620 colon, 55.3%; with MCF7 breast, 34.6%; with HCT-116 colon it was 19.2%. For the same compound, the growth with HCC-2998 colon was 59.9%; with KM12 colon it was 55.2%.

For the compound `c1ccc(Cn2cc3c(c2)-c2oncc2CC3)cc1`, the growth was 42.1% with T-47D breast; 82.9% in the experiment with BT-549 breast; -34.7% (active) in the experiment with MDA-MB-435 melanoma; 23.9% with SW-620 colon; 18.8% with MCF7 breast; 9.28% (active) in the experiment with HCT-116 colon. Moreover, the growth in the experiment with HCC-2998 colon was 4.68% (active); in the experiment with KM12 colon it was 13.6%.

With `CC1CCN(S(=O)(=O)c2ccc(S(=O)(=O)N3CCCC(c4nc5c(nnn5Cc5cccc(Cl)c5)c(=O)[nH]4)C3)cc2)CC1` (stereo not given), the growth in the experiment with T-47D breast was 50.3%; in the experiment with BT-549 breast it was 67.9%; in the experiment on MDA-MB-435 melanoma it was -30.9% (active); in the experiment on SW-620 colon it was 33.4%; with MCF7 breast, 23.3%; in the experiment on HCT-116 colon, 15.1%. The growth is 70.8% in the experiment with HCC-2998 colon and 39.3% with KM12 colon.

For `CCCNC(=O)Nc1ccc2cc3ccc(NC(=O)NCCC)cc3nc2c1`, the growth is 46.6% in the experiment with T-47D breast; 82.1% in the experiment on BT-549 breast; 77.4% in the experiment with MDA-MB-435 melanoma; 92% in the experiment on SW-620 colon; 62.6% with MCF7 breast; 76.3% in the experiment with HCT-116 colon. The figures for the growth in the experiment with HCC-2998 colon and in the experiment with KM12 colon were 98.4% and 70.9%, respectively.

For the compound `O=C1/C(=C/c2cccc(F)c2)CN(C(=O)C(Cl)Cl)C/C1=C\c1cccc(F)c1`, the growth is -26.5% (active) with T-47D breast; -81.1% (active) in the experiment with BT-549 breast; -90.2% (active) with MDA-MB-435 melanoma; -63.2% (active) with SW-620 colon; -46.7% (active) in the experiment with MCF7 breast; -82.8% (active) with HCT-116 colon. For the same compound, the growth in the experiment on HCC-2998 colon was -86.5% (active); in the experiment on KM12 colon it was -74.3% (active).

As for `O=C1C(Cl)=C(NCCCCCCNC2=C(Cl)C(=O)c3ccccc3C2=O)C(=O)c2ccccc21`, the growth with T-47D breast is 90.7%; in the experiment on BT-549 breast it was 91.2%; in the experiment with MDA-MB-435 melanoma, 79.4%; in the experiment on SW-620 colon it was 73.3%; with MCF7 breast, 81.6%; with HCT-116 colon, 88%. The results for the growth with HCC-2998 colon and in the experiment with KM12 colon were 103% and 98.1%, respectively.

Regarding `NC(=O)c1cccc(-n2ccc3cc(NC(=O)c4ccc(N5CCOCC5)c(C(F)(F)F)c4)ccc32)n1`, the growth with T-47D breast is 3.32% (active); in the experiment on BT-549 breast, 45.3%; in the experiment on MDA-MB-435 melanoma, 71.3%; in the experiment with SW-620 colon, 68.2%; in the experiment with MCF7 breast, 57.1%; in the experiment with HCT-116 colon it was 44.5%. Further, the growth in the experiment with HCC-2998 colon was 79.8%; with KM12 colon, 33.3%.

For `C[C@@H](CO)[C@@H]1CCC=C2CC[C@]3(C)[C@H](CC[C@@H]4[C@@]5(C)CCCNC(C)(C)[C@@H]5CC[C@]43C)[C@H]21`, the growth in the experiment with T-47D breast is 58.9%; in the experiment on BT-549 breast it was 81.5%; with MDA-MB-435 melanoma, 7.57% (active); with SW-620 colon, -72.1% (active); in the experiment with MCF7 breast, 7.68% (active); with HCT-116 colon, -20.3% (active). In addition, the growth with HCC-2998 colon was -61.5% (active); with KM12 colon it was 4.99% (active).

In the case of `COc1ccc(C(=O)/C=C/c2c(C(F)(F)F)nc3ccccn23)cc1OC`, the growth in the experiment on T-47D breast was -10.7% (active); with BT-549 breast, 4.31% (active); in the experiment with MDA-MB-435 melanoma, 10.4%; in the experiment with SW-620 colon, -4.44% (active); with MCF7 breast, 8.07% (active); with HCT-116 colon, -34.1% (active). For the same compound, the growth with HCC-2998 colon is -9.15% (active); in the experiment with KM12 colon, 3.34% (active).

Turning to `CC(=O)O[C@H]1CC2CCC3C(CC[C@@]4(C)C3C[C@H]([N+]3(C)CCCCC3)[C@@H]4OC(C)=O)[C@@]2(C)C[C@@H]1N1CCCCC1` (stereo not given in full), the growth in the experiment on T-47D breast is 109%; in the experiment with BT-549 breast, 108%; in the experiment with MDA-MB-435 melanoma, 99.5%; in the experiment with SW-620 colon, 106%; in the experiment on MCF7 breast it was 111%; with HCT-116 colon it was 101%. Further, the growth was 111% in the experiment with HCC-2998 colon and 108% with KM12 colon.

For the origin of these results see PubChem BioAssay (NCI).
